Drawing on PubChem BioAssay (EPA / NIEHS), this text covers AC50 and outcome for 25 compounds.

Activity calls are given as the source filed them. How the source made its calls: active means hit-call score of the fitted dose curve at least 0.9, where 1 is the maximum; inactive means score below 0.9.

For orientation: AC50 means the concentration giving half of the maximal activity seen.

Experiment [1] can be described thus: ATG_PXRE_CIS: Attagene CIS-FACTORIAL HepG2 Assay for human Pregnane X Receptor Element (PXRE) (AID 2282957). Conditions: HepG2 Attagene CIS-FACTORIAL PXRE reporter, mRNA; actives raise or lower the signal. In a few lines:
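Cis-element reporter mRNA in human hepatoma HepG2 cells is measured 24 h post-dosing by RT-PCR, primer-extension labeling and capillary electrophoresis; gain or loss of signal is fitted relative to DMSO.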

Experiment [2] is described as follows: ATG_PPRE_CIS: Attagene CIS-FACTORIAL HepG2 Assay for human Peroxisome Proliferator-activated Response Element (PPRE) (AID 2282958). Conditions: HepG2 PPRE cis-element reporter, Attagene transcription factor profiling; actives raise or lower the signal. In a few lines: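 HepG2, transient MRTU transfection (cis promoter elements, endogenous TFs). 24 h dosing. RNA → oligo(dT) RT → PCR → 6-FAM primer extension → HpaI digest → CE. Bidirectional fit vs DMSO.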

Experiment [3] in a line: ATG_RORE_CIS: Attagene CIS-FACTORIAL HepG2 Assay for human RAR-related Orphan Receptor Element (RORE) (AID 2282959). The note with it: HepG2 Attagene cis-factorial RORE reporter, mRNA; actives raise or lower the signal. The procedure, abridged:
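Transient MRTU transfection of human HepG2 liver cells (FuGene 6); 24 h compound exposure; TriZol RNA, oligo(dT) RT, PCR, FAM labeling, HpaI cut, CE fragment analysis. DMSO = negative control/baseline.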

Experiment [4] in a line: ATG_Sox_CIS: Attagene CIS-FACTORIAL HepG2 Assay for human SRY-box transcription factor (SOX) (AID 2282960). The note with it: HepG2 Attagene cis-factorial SOX reporter, mRNA; actives raise or lower the signal. In a few lines:
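Endogenous factor activity in human liver HepG2 cells carrying transfected cis-regulated reporter units. RNA taken 24 h post-dose, reverse-transcribed, PCR-amplified and sized by capillary electrophoresis. Gain or loss of signal fitted relative to DMSO.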

For experiment [5], the target named is Transcription factor Sp1 (Homo sapiens) (UniProt P08047). Description: ATG_Sp1_CIS: Attagene CIS-FACTORIAL HepG2 Assay for human Specificity Protein 1 (Sp1) (AID 2282961). The note with it: HepG2 Sp1 cis-reporter transcription, actives raise or lower the signal. The procedure, abridged:
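Transient MRTU-transfected HepG2, 24 h compound exposure. Total RNA → oligo(dT) RT → PCR of reporter → 6-FAM primer extension → HpaI digest → CE. Endpoint fitted both directions vs DMSO.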

Experiment [6] can be described thus: ATG_SREBP_CIS: Attagene CIS-FACTORIAL HepG2 Assay for human Sterol Regulatory Element Binding (SREBP) (AID 2282962). The note with it: HepG2 Attagene cis-factorial SREBP reporter, mRNA; actives raise or lower the signal. The procedure, abridged:
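HepG2 cells transiently transfected with multiplexed cis-promoter reporter units sensing endogenous transcription factors; reporter mRNA measured 24 h after dosing by RT-PCR, 6-FAM labeling, HpaI digestion and capillary electrophoresis. Bidirectional fit versus DMSO.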

The target of experiment [7] is Signal transducer and activator of transcription 3 (Homo sapiens) (UniProt P40763). Description: ATG_STAT3_CIS: Attagene CIS-FACTORIAL HepG2 Assay for human Signal Transducer and Activator of Transcription 3 (STAT3) (AID 2282963). Conditions: HepG2, Attagene cis-factorial STAT3 reporter transcription; actives raise or lower the signal. The procedure, abridged:
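HepG2 cells transiently transfected with cis-element-driven multiple reporter transcription units; after 24 h chemical exposure, reporter mRNA measured by RT-PCR, 6-FAM primer-extension labelling, HpaI digestion and capillary electrophoresis. Bidirectional fitting versus DMSO baseline.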

Experiment [8] can be described thus: ATG_TA_CIS: Attagene CIS-FACTORIAL HepG2 Assay for human TA Basal Promoter (AID 2282964). The note with it: HepG2 Attagene CIS-factorial TA basal promoter reporter; actives raise or lower the signal. In a few lines:
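Fluorescence from labelled RT-PCR reporter fragments, separated by capillary electrophoresis, gives the signal. Cells: HepG2 transiently carrying multiple reporter units, 24 h chemical dosing. Gain or loss relative to DMSO.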

Experiment [9] can be described thus: ATG_TCF_b_cat_CIS: Attagene CIS-FACTORIAL HepG2 Assay for human T-Cell-Factor with beta-catenin (TCF/b-cat) (AID 2282965). The note with it: HepG2 TCF/beta-catenin cis-reporter transcription, actives raise or lower the signal. The procedure, abridged:
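HepG2 cells transiently transfected with multiple cis-promoter-regulated reporter transcription units, so endogenous transcription factor activity is measured. Reporter mRNA read 24 hours after dosing by RT-PCR, fluorescent labelling and capillary electrophoresis; bidirectional fitting against DMSO.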

Experiment [10] is described as follows: ATG_TAL_CIS: Attagene CIS-FACTORIAL HepG2 Assay for human TAL Basal Promoter (AID 2282966).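 Further: background control endpoint measuring basal TAL promoter reporter mRNA not a specific factor.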 Conditions: HepG2 Attagene cis-factorial TAL promoter reporter; actives raise or lower the signal. The procedure, abridged:
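In this cell-based multiplex, HepG2 liver cells bearing cis-promoter reporter constructs are dosed for 24 hours. Total RNA is reverse-transcribed and amplified, labelled fragments are sized by capillary electrophoresis, and signal changes are fitted bidirectionally versus DMSO.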

Sequence of Signal transducer and activator of transcription 3 (Homo sapiens) (P40763 whole entry, looked up): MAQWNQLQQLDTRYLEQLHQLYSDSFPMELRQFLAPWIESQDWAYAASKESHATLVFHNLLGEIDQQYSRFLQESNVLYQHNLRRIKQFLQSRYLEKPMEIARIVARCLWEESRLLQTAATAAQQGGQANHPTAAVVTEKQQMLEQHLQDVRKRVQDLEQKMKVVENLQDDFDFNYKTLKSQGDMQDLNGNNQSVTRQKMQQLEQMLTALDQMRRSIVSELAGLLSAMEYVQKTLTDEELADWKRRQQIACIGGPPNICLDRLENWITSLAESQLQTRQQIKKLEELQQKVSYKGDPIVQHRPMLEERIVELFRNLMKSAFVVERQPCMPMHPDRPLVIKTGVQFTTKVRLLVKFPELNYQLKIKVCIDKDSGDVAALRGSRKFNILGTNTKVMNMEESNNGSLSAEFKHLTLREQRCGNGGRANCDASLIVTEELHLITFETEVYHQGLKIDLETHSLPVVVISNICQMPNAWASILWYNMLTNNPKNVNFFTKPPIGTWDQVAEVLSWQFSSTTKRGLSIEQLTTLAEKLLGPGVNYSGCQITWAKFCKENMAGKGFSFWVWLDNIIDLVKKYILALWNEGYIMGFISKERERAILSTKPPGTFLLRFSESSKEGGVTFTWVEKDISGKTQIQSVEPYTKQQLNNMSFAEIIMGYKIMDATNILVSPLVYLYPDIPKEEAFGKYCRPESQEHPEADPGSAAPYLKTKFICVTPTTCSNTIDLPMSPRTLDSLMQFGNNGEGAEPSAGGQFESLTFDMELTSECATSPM
Sequence of Transcription factor Sp1 (Homo sapiens) (P08047 whole entry, looked up): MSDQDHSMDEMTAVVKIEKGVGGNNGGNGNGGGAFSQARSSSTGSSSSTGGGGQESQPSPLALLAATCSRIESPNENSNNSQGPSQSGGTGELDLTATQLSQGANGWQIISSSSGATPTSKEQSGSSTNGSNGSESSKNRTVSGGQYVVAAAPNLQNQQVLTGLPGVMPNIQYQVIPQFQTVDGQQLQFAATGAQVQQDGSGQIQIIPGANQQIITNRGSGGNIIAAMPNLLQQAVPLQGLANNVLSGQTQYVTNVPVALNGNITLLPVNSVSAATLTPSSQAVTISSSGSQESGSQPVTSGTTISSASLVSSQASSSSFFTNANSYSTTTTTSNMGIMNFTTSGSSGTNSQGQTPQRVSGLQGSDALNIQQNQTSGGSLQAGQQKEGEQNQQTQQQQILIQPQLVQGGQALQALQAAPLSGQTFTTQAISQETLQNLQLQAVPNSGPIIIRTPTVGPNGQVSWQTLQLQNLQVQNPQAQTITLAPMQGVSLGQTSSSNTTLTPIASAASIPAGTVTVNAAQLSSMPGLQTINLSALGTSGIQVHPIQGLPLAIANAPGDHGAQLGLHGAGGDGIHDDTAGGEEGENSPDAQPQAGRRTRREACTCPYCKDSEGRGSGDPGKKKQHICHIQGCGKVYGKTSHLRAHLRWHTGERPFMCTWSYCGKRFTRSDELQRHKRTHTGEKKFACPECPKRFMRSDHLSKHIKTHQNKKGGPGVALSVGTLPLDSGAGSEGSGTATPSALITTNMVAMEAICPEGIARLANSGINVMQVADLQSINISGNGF

Take `CCOC(=O)CCN(SN(C)C(=O)Oc1cccc2c1OC(C)(C)C2)C(C)C`: the results for the AC50 in experiment [1] and in experiment [6] were 26.5 µM (active) and 100 µM (active), respectively. Further, the compound was classed as inactive in experiment [2], in experiment [3], in experiment [4], in experiment [5], in experiment [7] and in experiment [8]. The result in experiment [9] and in experiment [10] was inactive.
As to `CS(=O)(=O)c1ccc(C(=O)C2C(=O)CCCC2=O)c(Cl)c1COCC(F)(F)F`, in experiment [1], the AC50 is 26.4 µM (active). In addition, the outcome in experiment [2], in experiment [3], in experiment [4], in experiment [5], in experiment [6] and in experiment [7] was inactive. Further, the result in experiment [8], in [9] and in experiment [10] was inactive.
Consider `C=CC(=O)[O][Sn]([CH2]CCC)([CH2]CCC)[CH2]CCC`, for which the AC50 is 0.744 µM (active) in experiment [1]; 0.00687 µM (active) in experiment [2]; 0.67 µM (active) in experiment [4]; 0.504 µM (active) in [5]; 0.189 µM (active) in experiment [6]; 0.657 µM (active) in experiment [7]. Besides, the result in experiment [3], in experiment [8], in experiment [9] and in experiment [10] was inactive.
In the case of `CCCCN(CCCCO)N=O`, the AC50 in experiment [1] was 35.3 µM (active). Besides, the compound was called inactive in [2], in [3], in [4], in [5], in experiment [6] and in experiment [7]. The result in experiment [8], in experiment [9] and in [10] was inactive.
Take `CN(C)c1ccc(N=O)cc1`: the result in experiment [1], in experiment [2], in [3], in experiment [4], in [5] and in [6] was inactive. Besides, the outcome in experiment [7], in experiment [8], in [9] and in experiment [10] was inactive.
As to `c1ccc2sc(SNC3CCCCC3)nc2c1`, the results for the AC50 in [1], in [5] and in [6] were 27 µM (active), 184 µM (active) and 148 µM (active), respectively. Besides, the result in experiment [2], in experiment [3], in experiment [4], in [7], in experiment [8] and in experiment [9] was inactive. In experiment [10], the compound was classed as inactive.
For the compound `O=S1(=O)OC(c2cc(Br)c(O)c(Br)c2)(c2cc(Br)c(O)c(Br)c2)c2ccccc21`, the AC50 in experiment [1] is 24.5 µM (active); in [2] it was 57.4 µM (active); in experiment [3] it was 93 µM (active); in experiment [9] it was 121 µM (active). The call in experiment [4], in experiment [5], in experiment [6], in experiment [7], in experiment [8] and in [10] was inactive.
Take `CC(c1ccccc1)(c1ccc(O)cc1)c1ccc(O)cc1`: the figures for the AC50 in experiment [1], in experiment [6] and in experiment [9] were 2.92 µM (active), 13.2 µM (active) and 16.9 µM (active), respectively. Further, the call in experiment [2], in [3], in [4], in experiment [5], in [7] and in experiment [8] was inactive. Also, the compound was classed as inactive in [10].
For the compound `O=[N+]([O-])c1cc([As](=O)(O)O)ccc1O`, the compound was classed as inactive in [1], in experiment [2], in experiment [3], in experiment [4], in experiment [5] and in experiment [7]. The compound was classed as inactive in experiment [8], in experiment [9] and in experiment [10].
Consider `CC(C)[N+](=O)[O-]`, for which the compound was classed as inactive in experiment [1], in experiment [2], in experiment [3], in experiment [4], in experiment [6] and in [7]. In addition, the result in experiment [8] and in experiment [9] was inactive.
As to `O=C(O)c1cc(I)cc(I)c1I`, the AC50 in [1] was 30.3 µM (active); in experiment [2], 27.8 µM (active). Besides, the call in [3], in experiment [4], in experiment [5], in experiment [7], in [8] and in [9] was inactive. Further, the compound was called inactive in experiment [10].
Take `Brc1ccc(Oc2c(Br)cc(Br)cc2Br)c(Br)c1`: the compound was called inactive in experiment [1], in experiment [2], in experiment [3], in experiment [5], in experiment [6] and in [7]. Besides, the compound was classed as inactive in [8], in experiment [9] and in experiment [10].
`CC(F)(F)CC(F)(F)F`: the call in experiment [1], in experiment [2], in [3], in experiment [5], in [6] and in [7] was inactive. Besides, the result in experiment [8] and in [9] was inactive.
For `CCC(C)(C#N)N=NC(C)(C#N)CC` (centres undefined), the AC50 in experiment [1] was 22 µM (active). For the same compound, the compound was called inactive in experiment [2], in [3], in [4], in experiment [5], in experiment [7] and in experiment [8]. Further, the call in [9] and in experiment [10] was inactive.
For `N#Cc1ccncc1`, the result in experiment [1], in [2], in experiment [3], in [4], in experiment [5] and in experiment [7] was inactive. Besides, the compound was classed as inactive in experiment [8], in experiment [9] and in experiment [10].
Consider `CCOC(=O)c1ccccc1S(=O)(=O)NC(=O)Nc1nc(Cl)cc(OC)n1`, for which the AC50 in experiment [1] is 5.49 µM (active). In addition, the outcome in experiment [2], in [3], in [4], in [6], in experiment [7] and in experiment [8] was inactive. The result in experiment [9] and in experiment [10] was inactive.
As for `OC(c1ccc(Cl)cc1)(c1ccc(Cl)cc1)c1cccnc1`, in experiment [1], the AC50 was 1.89 µM (active). For the same compound, the compound was classed as inactive in experiment [2], in experiment [3], in experiment [4], in [6], in experiment [7] and in experiment [8]. The call in experiment [9] was inactive.
`C#CCOC(=O)/C=C(C)/C=C/CC(C)CCCC(C)C` (centres undefined): the result in [1], in experiment [2], in experiment [3], in [4], in experiment [5] and in experiment [7] was inactive. Besides, the result in experiment [8], in experiment [9] and in experiment [10] was inactive.
`CC(C)CC(C)(c1ccc(O)cc1)c1ccc(O)cc1`: the AC50 in [1] is 2.92 µM (active); in experiment [2], 15.3 µM (active); in [9], 11.1 µM (active). The call in experiment [3], in experiment [5], in experiment [6], in [7], in experiment [8] and in [10] was inactive.
`Oc1c(Br)cc(Br)cc1Br`: the AC50 is 5.82 µM (active) in experiment [1], 51.2 µM (active) in experiment [2], 40.6 µM (active) in experiment [3] and 65.7 µM (active) in experiment [8]. Also, the call in [4], in [6], in experiment [7], in experiment [9] and in [10] was inactive.
Take `OC(Cc1ccccc1Cl)(Cn1cncn1)C1(Cl)CC1` (centres undefined): the concentration at half-maximal activity (AC50) in experiment [1] was 8.32 µM (active). Moreover, the compound was classed as inactive in [2], in experiment [3], in [4], in experiment [6], in [7] and in experiment [8]. Moreover, the outcome in experiment [9] and in experiment [10] was inactive.
Turning to `Clc1cccc(Cl)c1`, the compound was called inactive in experiment [1], in experiment [2], in [3], in [4], in [6] and in experiment [7]. Besides, the compound was classed as inactive in experiment [8], in [9] and in [10].
Take `O=C1C=CC(=O)c2ccccc21`: the compound was classed as inactive in experiment [1], in experiment [2], in experiment [3], in [4], in experiment [5] and in experiment [7]. The call in experiment [8], in experiment [9] and in experiment [10] was inactive.
Turning to `CCN(CC)C(=O)C(Cl)=C(C)OP(=O)(OC)OC`, in [1], the AC50 is 11.3 µM (active). Besides, the result in experiment [2], in [3], in experiment [4], in experiment [5], in experiment [7] and in [8] was inactive. For the same compound, the call in experiment [9] and in experiment [10] was inactive.
Turning to `CC(=O)C(F)(F)C(F)(F)F`, the outcome in experiment [1], in experiment [2], in experiment [3], in experiment [4], in experiment [6] and in [7] was inactive. Also, the compound was called inactive in experiment [8] and in experiment [9].
